Hits are enriched below; roughly 4.7% of the tested compounds scored in any of these assays.
UBC9 SUMO inh – blocks human SUMOylation mediated by UBC9; AID 2006; P63279; inhibition, % at 35 µM; HTRF SUMOylation assay, SAE1/SAE2 + UBC9, in vitro; 290,000 tested, 0.36% active; in the data active = inhibition above about 50%, passing the limit was not always enough; inconclusive = no clear call, values can overlap the other calls
Target sequence (P63279 whole entry, looked up): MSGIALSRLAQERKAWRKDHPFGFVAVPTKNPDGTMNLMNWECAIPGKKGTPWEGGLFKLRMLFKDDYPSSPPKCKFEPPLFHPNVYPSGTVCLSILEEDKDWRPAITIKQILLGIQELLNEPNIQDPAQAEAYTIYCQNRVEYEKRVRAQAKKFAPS
ALR inh – blocks human ALR sulfhydryl oxidase activity; P55789; purified ALR, DTT oxidation, H2O2 HRP-luminol luminescence; inhibition, % (test concentration not listed); 290,000 tested, 3.8% active;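 active = mean replicate inhibition above about 79%, with every replicate also reaching it, limit read from the data; inconclusive = only one of the two criteria met; inactive = mean below limit and not every replicate reaching it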
Target sequence (P55789 whole entry, looked up): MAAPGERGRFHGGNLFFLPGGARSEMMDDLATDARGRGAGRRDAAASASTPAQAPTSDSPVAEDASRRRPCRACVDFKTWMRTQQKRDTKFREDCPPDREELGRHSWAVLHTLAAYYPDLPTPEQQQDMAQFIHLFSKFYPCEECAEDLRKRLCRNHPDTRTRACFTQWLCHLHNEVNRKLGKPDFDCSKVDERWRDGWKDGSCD
Efflux pump inh – inhibitors of Candida antifungal efflux pumps expressed in yeast | inhibition, % at 10 µM | S. cerevisiae Candida pump triplex, Nile Red efflux | 330,000 tested, 0.44% active | AID 485275;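 active = plate passing quality check with inhibition over a set limit, or well fluorescence over plate mean plus 4 SD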;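 also: Nile Red retained in pooled yeast measured as flow cytometry median fluorescence; 0% = buffer negative control and 100% = Enniatin B positive control; higher means more Nile Red kept so more efflux inhibition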
PABP polyA inh – PABP-poly(A) binding inhibition | AID 2014 | PABP-poly(A) RNA binding, fluorescence polarization | inhibition, % at 35 µM | 290,000 tested, 1% active;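 also: calls also rest on retests at 20 µM and on dose response follow-up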
eIF4H FP inh – inhibitors of RNA binding by human eIF4H. eIF4H fluorescence polarization binding assay. inhibition, % at 35 µM. 290,000 tested, 0.94% active;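 also: calls also rest on retests at 20 µM and on dose response follow-up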
PABP1 MLLE inh – blocks PAM2 peptide binding to the PABP1 MLLE domain; P11940; GST-MLLE / FITC-PAM2 fluorescence polarization; inhibition, % at 20 µM; 360,000 tested, 0.36% active; in the data active = inhibition above about 35%, passing the limit was not always enough;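 also: plate controls were DMSO wells with GST-MLLE for no effect and wells lacking GST-MLLE protein for full effect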
Numbers without * were called inactive; i = inactive; u = inconclusive; x = not tested or not shown. Unless noted, no rule for the calls is given here.

SMILES	UBC9 SUMO inh	ALR inh	Efflux pump inh	PABP polyA inh	eIF4H FP inh	PABP1 MLLE inh
CCn1ncc(/C=N\NC(=O)Cc2ccc([N+](=O)[O-])cc2)c1C	10	-2	0	0	4	-1
Oc1ccc(N2CCN(CC(O)c3ccccc3)CC2)cc1 (stereo unspecified)	-7	99*	0	-14	-10	-6
COc1cccc(OC)c1C(=O)OCC(=O)N(c1ccccc1)C1CCCCC1	x	-1	0	x	x	8
Cc1ccc(-n2nc3cc(C)c(NC(=S)NC(=O)/C=C/c4ccco4)cc3n2)cc1	28	86*	0	0.3*	68*	-5
Cc1ccc2c(C)c(C(=O)Nc3cccnc3)oc2c1C	x	x	x	x	x	-12
CCOC(=O)C(Cc1ccccc1)C(=O)Nc1cccc(C)c1 (stereo unspecified)	-10	x	0	-5	-6	12
O=C(CN1CCOCC1)N/N=C/c1ccc(-c2ccc(C(=O)O)cc2)o1	-4	-15	0	68*	25	-132
COc1ccc(C(C)NC(=O)Cc2cccs2)cc1OC (stereo unspecified)	0	-10	0	11	19	0
Cc1ccc(CCNC(=O)CS(=O)Cc2nc(-c3ccccc3F)oc2C)cc1 (stereo unspecified)	-2	99*	0	-4	0	10
CCOC(=O)C1=C(C)N=c2s/c(=C/c3ccc(OCC(=O)O)cc3)c(=O)n2C1c1ccc(F)cc1 (stereo unspecified)	9	x	0	20	2	-9
O=C(O)CSc1cc(NS(=O)(=O)c2ccc(Br)cc2)c2ccccc2c1O	76*	19	0	7	6	46*
CC(C)c1nnc(SCC(=O)NCCC2=CCCCC2)n1N	20	31	0	5	6	42*
CCCCn1c(=O)[nH]c2nc3cc(NC(C)=O)ccc3nc2c1=O	39	-23	0	58*	98*	59
CC(=O)C1=C(O)C(=O)N(Cc2ccccc2)C1c1ccc(N(C)C)cc1 (stereo unspecified)	8	96*	0	1	6	17
O=C(Nc1ccc(F)cc1)Nc1nnc([C@@H]2C[C@H](O)[C@@H](CO)O2)s1	x	x	x	x	x	1
Cc1ccc2nc(/C(C#N)=C/c3ccccc3C(=O)O)[nH]c2c1	14	x	0	2	-5	-9
Cc1nc(Nc2ccccc2)sc1C	-13	99*	0	0	-13	-102
O=C(CN1CCN(c2ccc(O)cc2)CC1)Nc1cc(S(=O)(=O)N2CCCC2)ccc1Cl	0	90*	0	5	17	10
CCOc1ccc(CCNC(=O)COC(=O)CSc2ccccc2C)cc1OCC	-4	-1	0	0	-2	2
Cc1ccc(CNS(=O)(=O)c2c(C(=O)N3CCCCC3)c(C)n(C)c2C)cc1	0	4	0	13	-6	13
CC(=O)NCCNC(=O)C1(C)Cc2c(-c3cccc(C(F)(F)F)c3)ccnc2O1 (stereo unspecified)	x	x	x	x	x	11
Nc1n[nH]c(N)c1N=Nc1ccccc1F	-14	18	0	1	-5	12
C/C(CC(=O)Nc1ccc(N(C)C)cc1)=N\NC(=O)c1ccc([N+](=O)[O-])cc1	3	95*	0	2	12	-4
COc1ccc(-c2ccc(C(=O)NCc3ccco3)c3occc23)c(C)c1	x	x	x	x	x	2
CCOC(=O)C1=C(N)Oc2cc(O)ccc2C1c1cccc([N+](=O)[O-])c1 (stereo unspecified)	-15	85*	0	0	-4	2
SMILES	UBC9 SUMO inh	ALR inh	Efflux pump inh	PABP polyA inh	eIF4H FP inh	PABP1 MLLE inh
O=c1[nH]n2c(=O)c3c([nH]c2c1N=Nc1cccc(C(F)(F)F)c1)CCCC3	-23	97*	0	13	-3	18
O=C(O)c1cccc(NC(=O)c2ccc3c(c2)C(=O)N(Cc2ccco2)C3=O)c1	17	3	0	49	62*	6
CC(OC(=O)c1cc(=O)[nH]c2ccccc12)C(=O)c1ccccc1 (stereo unspecified)	6	-5	0	1	-9	-17
COc1cc2c(cc1OC)CN(C(=O)CSc1ccccc1C)CC2	x	-10	0	x	x	46*
CC(C)(C)OC(=O)CN1C(=O)S/C(=C\c2ccc(-c3cccc(C(=O)O)c3)o2)C1=O	9	97*	0	41	65*	x
COc1ccc(F)cc1C(=O)C1CCCN(C(=O)c2ccccc2N(C)C)C1 (stereo unspecified)	-4	-2	0	-4	-12	20
CC(=O)N1CCN(c2ccc(NCc3cccc4ccccc34)cc2)CC1	0	99*	0	20	6	9
O=C1CCCN1C(=O)CSc1nnnn1-c1cccc(F)c1	x	5	0	x	x	1
CC1CN(S(=O)(=O)c2cccc(C(=O)N(Cc3nnc(-c4ccccc4Cl)o3)C3CC3)c2)CC(C)O1 (stereo unspecified)	x	-2	0	x	x	1
Cc1c(C(=O)N2CCCC2)c(S(=O)(=O)Nc2cccc(Br)c2)c(C)n1C	7	-1	0	5	-2	-3
COc1cc(/C=N/Nc2nc3ccccc3[nH]2)ccc1O	-12	100*	0	-5	6	-46
Cc1cc(Cl)c2oc(C(=O)N3CCN(C(=O)c4ccco4)CC3)c(C)c2c1	10	0	0	-2	-4	4
c1csc(CNc2ccc3c(c2)OCCO3)c1	14	65	0	2	86	-9
COC(=O)c1ccc(N2NC(=O)/C(=C/c3ccc(OC)c(OC)c3)C2=O)cc1	-3	12	0	-2	-4	29
Nc1nc(SCc2ccc(Cl)cc2Cl)nc2nc3c(cc12)CCCC3	11	90*	0	4	-12	-39
Cc1ccc(/C=C/C(=O)Nc2sc3c(c2C#N)CCCC3)o1	32	93*	0	-3	16	14
Cn1c(=O)c2[nH]c(N=NNc3ccccc3F)nc2n(C)c1=O	9	98*	0	-3	-5	22
O=C(N/N=C/c1ccc(O)cc1)c1cccc(N/N=C/c2ccc(O)cc2)c1	9	x	0	7	-4	5
OC[C@H]1OC(O)[C@H](O)[C@@H]1O (stereo partly specified)	x	-14	0	x	x	1
COc1ccc([C@@H]2CC(=O)c3c(O)cc(O)cc3O2)cc1O	x	3	0	x	x	-4
CCOC(=O)C1(C)CCCCN1C(=O)c1cccc(Cl)c1 (stereo unspecified)	x	x	x	x	x	-6
O=C1c2ccccc2C(Nc2ccc3c(c2)OCO3)N1Cc1ccco1 (stereo unspecified)	-28	99*	0	3	0	9
Cc1[nH]c(=S)sc1Cc1ccc(Cl)c(Cl)c1	-3	96*	0	3	-5	x
N=c1c(S(=O)(=O)c2ccc(Cl)cc2)cc2c(=O)n3ccccc3nc2n1CC1CCCO1 (stereo unspecified)	11	-12	0	0	-6	1
O=C(NNS(=O)(=O)c1ccccc1)c1cc2cc3ccccc3nc2s1	-3	57	0	7	14	-16

Source: PubChem
